uPA surface inh: cell surface uPA generation inhibition; Potency, µM (titrated, usually from 38.3 µM), without a hit: top-dose activity change, negative = inhibition, most hits filed as inhibitors; cell surface uPA generation assay, qHTS; 330,000 tested, 0.31% active; AID 540303; active means well fitted inhibition curve with a large enough effect; inconclusive means small, poorly fitted or top-dose-only effect; inactive means no such curve, though single readings can be large or run the other way; tested in mouse RAW 264.7 cells; further: potency means the concentration at half of the fitted maximal effect; on the % scale 0 is the no-effect control and ±100 the full control effect; nearly all actives have a fitted effect of over 55% in size
Sfp inh: inhibitors of Bacillus subtilis Sfp phosphopantetheinyl transferase. Q9F4F7. Biochemical Sfp PPTase activity, qHTS. Potency, µM, for inactives: largest response in the series, negative = inhibition, usual class: inhibitors. 310,000 tested, 3.5% active;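 further: the enzyme is Sfp with the accession as filed and its product quenches rhodamine fluorescence; potency means the concentration at half of the fitted maximal effect; 0% = enzyme reaction without inhibitor and -100% = no enzyme wells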
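Buffer: 50 mM Hepes-Na pH 7.6, 10 mM MgCl2, 0.01% Nonidet P-40, 0.01% BSA. Enzyme 15 nM, pre-exposed to compound 15 min; substrates then added and fluorescence change tracked over 30 min.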
ClpP mod: qHTS Assay for Activators of ClpP; ATP-dependent Clp protease proteolytic subunit (Bacillus subtilis (strain 168)), P80244; purified B. subtilis ClpP, FRET peptide cleavage, 20 min; Potency, µM (top dose mostly 57.5 µM), for the others: at the top dose activity change, negative = active; 340,000 tested, 1.9% active; active means well fitted falling curve with a large enough effect; inconclusive means small, poorly fitted or top-dose-only effect; inactive means no such curve, though single readings can be large or run the other way; further: potency means the concentration at half of the fitted maximal effect; the source files actives as falling curves though it sought activators and does not explain the sign; nearly all actives have a fitted effect of over 65% in size
Target sequence (P80244 whole entry, looked up): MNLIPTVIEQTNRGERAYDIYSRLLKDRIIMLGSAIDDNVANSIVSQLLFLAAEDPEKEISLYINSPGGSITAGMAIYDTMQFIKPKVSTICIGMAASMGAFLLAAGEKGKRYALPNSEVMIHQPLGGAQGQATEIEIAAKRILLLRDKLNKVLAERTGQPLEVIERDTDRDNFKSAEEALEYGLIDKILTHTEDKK
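FRET quenching reversal measured ClpP activation: 10 microg/mL B. subtilis ClpP at pH 8 with the FRET-FV decapeptide, read at 430 nm after 320 nm excitation. The 20-min minus 0-min signal was scaled between DMSO/no-enzyme wells and ADEP (5.8 microM final).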
TCR act: T cell receptor activation; primary human leukocytes, anti-CD3, IL-2 HTRF, 48 h; Potency, µM (titrated, usually from 9.22 µM), without a hit: top-dose activation of IL-2 secretion, usual class: activators; 330,000 tested, under 10 active; further: % of control where 0% means no effect
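1) Mix primary human leukocytes, a-CD3 beads and compound. 2) Incubate 48 hr. 3) Add HTRF IL-2 reagents (a-IL-2-K, a-IL-2-d2).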
Active calls of the source: *; ? = inconclusive; / = no result given; [ ] = remark or other dose. A selection: hits, their analogues and other compounds. The true share with any hit is near 4.2%. Unless noted, the call rests on the fitted dose curve; in most records, active means well fitted curve in the direction sought with a large enough effect; inconclusive means small, poorly fitted or top-dose-only effect, or another doubt; inactive means no such curve, though single readings can be large; an effect the other way counts as inactive or inconclusive.

SMILES	uPA surface inh	Sfp inh	ClpP mod	TCR act
C#CCOCCOCCOCCNc1nc(N2CCN(C(=O)Cn3cc(CC(C)O)nn3)CC2)nc(N2CCN(C(=O)[C@H](C)n3cc(CCCN=C(N)N)nn3)CC2)n1 (some centres undefined)	6%	1%	1%	-3%
COc1ccc([C@@H]2[C@@H](O)[C@H](O)[C@@H](C)N2C)cc1OC	/	-14%	/	/
Cc1nn(CC(=O)NCC(C)c2ccccc2)c(=O)c2cccn12 (centres undefined)	1%	7%	-1%	-3%
Cc1ccccc1-c1ccc(C(=O)NCc2ccccc2)o1	6%	-12%	4%	4%
Cc1cc(C)c2[nH]c(=O)c(C(c3nnnn3CC3CCCO3)N3CCCC(C)C3)cc2c1 (centres undefined)	3%	22µM*	-12%	-5%
CCC1(C)CC(=O)N(c2ccc(C(=O)O)c(O)c2)C1=O (centres undefined)	5%	24%	25µM*	2%
CCOC(=O)/C(=C/C=C1\Sc2cc(C)c(C)cc2N1CC)C(C)=O	-8%	16µM*	6%	0%
CC(C)OC(=O)c1cccc(C(=O)Oc2ccc(Br)cc2)n1	-8%	7%	0%	3%
Cc1ccc(CNc2ccc3c(c2)ncn3C)cc1	-11%	-5%	25µM*	/
O=C(O)CSc1c(-c2ccccc2)c2cc(Cl)ccc2[nH]c1=O	0%	71µM*	-2%	1%[46.1 µM]
C=CCNCCCCOc1ccc(OCc2ccccc2)cc1	11µM*	-16%	-1%	-5%
Cc1ccc(C)c(Cc2c(C)nc3c(C(=O)N4CCOCC4)cnn3c2C)c1	/	89µM*	28µM*	-9%
S=C(Nc1ccc(Br)cc1Cl)N1CCCC1	-7%	10%	0%	-2%
COc1ccc(-c2cc(C(F)(F)F)nc(SCC(=O)NCc3cccs3)n2)cc1	/	-17%	35µM*	5%
COc1ccc(OCc2nnc(SCC(=O)N(C)Cc3ccccc3)n2N)cc1	10%	25µM*	/	0%
O=C(NCc1cccnc1)c1ccc(-c2cccc(Cl)c2Cl)o1	0%	16µM*	/	-1%
CCOc1ccccc1NC(=O)C1=C(C)Nc2ncnn2C1c1ccc(C)o1 (centres undefined)	/	/	-3%	/
COc1ccc(CCn2c3c(c(=O)[nH]c2=S)CN(CC(C)C)CN3)cc1OC	/	/	-2%	/
COC(=O)N1CC=CC1(C)C(=O)NCc1cc(F)cc(C(F)(F)F)c1 (centres undefined)	7.9µM*	8%	1%	9%
CN(C)S(=O)(=O)c1ccc(Cl)c(NC(=O)COC(=O)c2ccc(O)cc2)c1	0%	0%	/	-1%
Nc1sccc1C(=O)c1ccccc1	0%	28µM*	-1%	3%
OCC1O[C@@H](O[C@@H]2C(CO)OC(O)C(O)C2O)C(O)C(O)C1O (some centres undefined)	/	28%	/	/
Cc1cc(NC(=O)N(C)CCc2c(C)nn(C)c2C)ccc1Br	/	/	-5%	/
COC(=O)Cc1c(C)c2ccc(OC(C)C)cc2oc1=O	?	5%	3%	3%
Cc1ccnc(NC(=O)c2ccccc2[N+](=O)[O-])c1	3%	22µM*	-1%	10%
SMILES	uPA surface inh	Sfp inh	ClpP mod	TCR act
N#Cc1c(N)nc2c(c1-c1ccc3c(c1)OCO3)CCc1ccccc1-2	-18%	-9%	?	4%[46.1 µM]
CCC1=Nc2cc(C(=O)NC3CCCC3)ccc2Sc2ccc(Br)cc21	/	/	-1%	/
Cc1ccc2c(c1)c1c3n2CCN(CCC#N)C3CCC1 (centres undefined)	/	/	-7%	/
C=CCn1c(C)cc(-c2csc(NC)n2)c1C	-1%	25µM*	0%	3%
CC(=O)NNC(=S)NC(=O)c1ccccc1	4%	18µM*	/	5%
COc1ccc(OCc2ccc(-c3nc(C#N)c(N4CCN(C)CC4)o3)o2)cc1	/	/	28µM*	/
N=c1c(C(=O)NCc2ccco2)cc2c(=O)n3ccccc3nc2n1CCc1ccccc1	-14%	-8%	28µM*	-4%
CCOC(=O)c1[nH]c2cc3c(cc2c1NC(=O)CN1CCc2ccccc2C1)OCO3	-14%	-10%	3.2µM*	-16%
COCCNC(=O)Cc1c(C)c2c(cc(C)c3c(C(C)(C)C)coc32)oc1=O	-13%	-7%	14µM*	-1%
CSCCC(C(=O)Nc1c(C)cccc1C)n1c(COc2ccc(C)cc2)nc2ccccc21 (centres undefined)	/	/	1%	/
COc1cc(/C=N/NC(=O)c2ccc(NC(=O)C3CC3)cc2)ccc1OC(C)=O	1%	?	-4%	-1%
O=C(O)CSc1cc(NS(=O)(=O)c2ccc(Br)cc2)c2ccccc2c1O	?	40µM*	51%	0%
O=C(Nc1cccn(Cc2ccc(F)cc2)c1=O)NC1CCCCC1	-4%	6%	18µM*	0%
COC(=O)c1c(N(S(C)(=O)=O)S(C)(=O)=O)sc2c1CCN(c1ncc(C(F)(F)F)cc1Cl)C2	-1%	56µM*	-19%	6%
Cc1ccc(-n2c(SCC(=O)NCc3ccco3)nc3c(sc4ccccc43)c2=O)cc1	10%	-11%	13%	-5%[46.1 µM]
Cc1ccc2nc(-c3ccc(Br)o3)oc(=O)c2c1	/	12%	?	/
CC1(C(=O)NCc2ccccc2)CN(S(C)(=O)=O)CC(=O)N1CCCn1ccnc1 (centres undefined)	/	/	2%	/
CC(C)(C)C(=O)NNC(=O)c1cnccn1	5%	79µM*	1%	-4%
COc1cc(C(=O)NCC(c2ccco2)S(=O)(=O)c2cccs2)cc(OC)c1OC (centres undefined)	/	/	0%	/
Cc1ccc(Nc2nc(C3CC3)cs2)cc1	/	45µM*	/	-4%[46.1 µM]
N#Cc1ccccc1NC(=O)c1cnc(N2CCOCC2)c2ccccc12	/	/	-13%	/
CCC(=O)Nc1ccc(-c2csc(NNC(C)=O)n2)cc1	3%	-18%	/	-1%[46.1 µM]
CCCCOc1ccc(C(=O)NNC(=O)C2C3CCC(C3)C2C(=O)O)cc1 (centres undefined)	-2%	?	1%	3%
COc1cc(SC)ccc1C(=O)NCCOc1ccc(Cl)cc1	-2%	-6%	1%	1%[46.1 µM]
O=C1[C@@H]2Cc3c([nH]c4ccccc34)C(c3cccc([N+](=O)[O-])c3)N2C(=O)CN1CCCO (some centres undefined)	-12%	6%	-1%	-11%
SMILES	uPA surface inh	Sfp inh	ClpP mod	TCR act
C/C(=N\Nc1ncc(Cl)cc1Cl)c1ccc(C#N)cc1	4%	11%	47%	/
CCOC(=O)C1Oc2ccccc2C(c2ccc(C)cc2)=C1C(=O)OC (centres undefined)	4%	-1%	0%	-5%[46.1 µM]
Cc1nc(SCC(=O)NC(=O)NC2CCCCC2)nc(C)c1C	/	50µM*	0%	3%
CN1CCc2c(sc3c2C(=O)NC(c2cn(Cc4ccccc4)c4ccccc24)N3)C1 (centres undefined)	8%	-22%	16µM*	3%
Cc1ccc(C2=N/C(=C/N3CCOCC3)C(=O)O2)cc1	3%	8%	-2%	2%
CCOC(=O)c1c(S(=O)(=O)N2CCC(C(=O)N3CCN(c4ccc(F)cc4)CC3)CC2)c(C)n(C)c1C	/	/	-1%	/
CCOC(=O)N1CCc2c(sc(N)c2C#N)C1	2%	56µM*	/	4%
CCN(CC)C(=S)Sc1c(-c2ccccc2)c2cc(Cl)ccc2[nH]c1=O	9%	16µM*	2%	-3%
CCOc1ccc(C(C)=O)cc1CSc1nc2nc(C)cc(C)n2n1	0%	2%	/	2%
